Screening data (PubChem)
D2 PAM-1: human D2 receptor positive allosteric modulation; P14416; DiscoveRx D2 beta-arrestin cells, luminescence, 90 min; 100% = 57 uM dopamine signal; potentiation, % (concentration not given with the values); actives 0.23% (n = 360,000); AID 624464; in the data active means potentiation above about 50%; inconclusive means mostly about 30% to 49%
Target sequence (P14416 whole entry, looked up): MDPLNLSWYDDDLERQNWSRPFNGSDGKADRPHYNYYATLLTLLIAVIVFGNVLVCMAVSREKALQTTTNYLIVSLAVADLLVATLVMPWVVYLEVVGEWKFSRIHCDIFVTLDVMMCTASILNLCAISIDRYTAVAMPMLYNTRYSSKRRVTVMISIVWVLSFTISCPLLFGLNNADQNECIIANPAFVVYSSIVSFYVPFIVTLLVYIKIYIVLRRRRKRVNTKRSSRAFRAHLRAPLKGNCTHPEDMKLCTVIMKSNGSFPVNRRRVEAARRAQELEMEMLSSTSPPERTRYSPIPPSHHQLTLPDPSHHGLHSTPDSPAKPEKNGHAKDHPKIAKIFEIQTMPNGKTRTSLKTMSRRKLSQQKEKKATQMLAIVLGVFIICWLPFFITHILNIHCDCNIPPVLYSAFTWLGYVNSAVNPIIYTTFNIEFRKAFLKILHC
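PathHunter beta-arrestin assay in DiscoveRx D2 cells. Compounds were added with an EC20 of dopamine (50 nM final) for 90 min at 37 deg C. Luminescence was read 1 h after detection reagent, with 57 uM dopamine as the EC100 control.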
D2 ag-1: D2 dopamine receptor (human) agonism; actives 0.53% (n = 340,000); HEK293 T-REx D2 cells, calcium flux agonist mode; activation, % at 2 µM;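 active means activation over 3 SD above normal in the single-dose calcium agonist read, cut at about 30% in these data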; further: 0% is about no effect
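Agonism scored from kinetic calcium signal (1 read/sec, 180 s) following compound pin transfer, after a 10 s baseline. Cells: HEK293 Trex line expressing inducible D2 receptor coupled to calcium, dye-loaded after overnight culture at 30 C.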
D2 ag-2: agonists of human D2 dopamine receptor (beta-arrestin); P14416; DiscoveRx PathHunter D2 beta-arrestin, luminescence, 90 min; 100% = 57 uM dopamine signal; activation, % (concentration not given with the values); actives 0.084% (n = 360,000); AID 624465; in the data active means activation above about 40%; inconclusive means between about 15% and that limit
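DiscoveRx PathHunter D2 beta-arrestin cells (2,100/well) attached overnight, then compound-stimulated 90 min at 37 C in HBSS/10 mM HEPES/0.1% Tween-20 buffer; beta-galactosidase complementation read by luminescence after 1 h at ambient temperature. Dopamine 57 uM final (EC100) as control.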
D2 PAM-2: positive allosteric modulators of human D2 dopamine receptor; actives 0.34% (n = 340,000); AID 485347; P14416; HEK293 T-REx D2, calcium flux, EC20 dopamine potentiation; potentiation, % at 10 µM;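 active means potentiation over 3 SD above the plate norm, cut at about 30% in these data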; further: 0% is about no effect
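Primary screen. Calcium kinetics in induced HEK293 T-REx D2 cells: compound pre-addition 180 s, EC20 dopamine, 180 s more.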
D2 antag: D2 dopamine receptor (human) antagonism; inhibition, % at 10 µM; actives 2% (n = 340,000); HEK293 TREx D2 cells, calcium flux, dopamine EC80; in the data active means inhibition above about 30%; inactive means below that, where a call was filed; further: 0% is about no effect
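Antagonism is scored as inhibition of an EC80 dopamine-evoked calcium signal in a force-coupled, tetracycline-inducible HEK293 T-REx D2 line, with compound present 180 s before agonist.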
Active calls of the source: *; ? = inconclusive; . = not tested or not shown; ! = repeats disagree. Rows were chosen to be rich in hits. Some 2.4% of all compounds tested hit in one or more screens of this group.

SMILES	D2 PAM-1	D2 ag-1	D2 ag-2	D2 PAM-2	D2 antag
Clc1ccc(Cl)c(OCCN2CCCC2)c1	-5	1	4	-14	47*
O=C(NCc1ccccc1CN1CCCC1)c1cc2cc(Cl)ccc2o1	-3	0	5	-19	40*
c1ccc(N2CCN(Cc3nc4ccccc4[nH]3)CC2)nc1	-3	15	5	-21	-10
COc1ccccc1-c1cc(C(=O)NCc2ccccc2)no1	-20	0	1	-26	81*
O=C(Nc1cccc(Br)c1)c1cc(S(=O)(=O)N2CCCCC2)c[nH]1	.	0	.	7	.
O=C(CN1C(=O)COc2ccc(S(=O)(=O)NC3CCCC3)cc21)NCc1ccc(Cl)cc1	.	0	.	-11	.
CCOC(=O)C(=CNc1ccc(OC)cc1[N+](=O)[O-])C(=O)OCC	8	2	9	-4	31*
O=C(CC1NCCN(Cc2ccccc2)C1=O)Nc1ccc(Cl)cc1 (centres undefined)	-6	-2	-4	1	-4
CCc1ccc(CNC(=O)CN2C(=O)CCn3nc(-c4cn(C)c5ccccc45)cc32)cc1	.	1	.	-2	.
COc1cc(C(C)=O)ccc1OCC(O)CN1CCN(c2cc(C)cc(C)c2)CC1 (centres undefined)	-4	1	4	-30	58*
Cc1ccc(CN2C(=O)C(=O)N(CC(N)=O)C2=O)cc1	-11	1	-3	-5	-11
CCc1ccccc1Nc1nn2c(=O)c3ccc(C(=O)NCCCOC(C)C)cc3nc2s1	.	0	.	12	.
N#Cc1c2c(c(Nc3ccc(O)cc3)n3c1nc1ccccc13)CCC2	68*	-1	?	17	14
CN(c1ccc(F)cc1)S(=O)(=O)c1ccc(Cl)c(C(=O)NCC2CCCO2)c1 (centres undefined)	-2	0	-3	32*	6
COc1cccc(C2CC(=O)Nc3cc(OC)c(OC)cc32)c1 (centres undefined)	4	0	3	6	27
CC1CC(=O)Nc2ccccc2N1C(=O)COc1cc(Cl)ccc1Cl (centres undefined)	-4	0	2	-4	30*
NS(=O)(=O)c1cccc(NC(=O)COC(=O)C2(c3cccc(F)c3)CCCC2)c1	7	-2	4	-8	51*
C[C@H](N=C1NS(=O)(=O)c2ccccc21)C(=O)OCc1cc([N+](=O)[O-])cc2c1OCOC2	-13	2	0	-24	45*
COc1ccccc1-n1nnnc1SCc1cc2c(cc1Br)OCO2	-14	0	-2	43*	-9
COc1cc(OC)c2ccc(=O)oc2c1C(CCN1CCCC(C)C1)c1ccc2c(c1)OCO2 (centres undefined)	-22	-1	-2	-18	83*
CCC(C)(C)C(=O)Nc1nnc(CCc2ccccc2)s1	-5	0	-1	1	44*
CCOc1ccc(NS(=O)(=O)c2ccc3[nH]c4c(c3c2)CCCCC4)cc1	.	1	.	-1	.
Cc1ccc(S(=O)(=O)N2CCN(Cc3ccc4c(c3)OCO4)CC2)cc1	.	0	.	-31	.
COc1cc2[nH]c(C(=O)NCCc3ccccc3)cc2c(OC)c1OC	-24	-1	-1	-14	79*
COc1cc(O)cc2cc3c(c(O)c12)C(=O)CC(C)(O)O3 (centres undefined)	20	0	4	6	37*
SMILES	D2 PAM-1	D2 ag-1	D2 ag-2	D2 PAM-2	D2 antag
O=C(c1cc(F)ccc1F)C1CCCN(C(=O)CCN2CCCCO2)C1 (centres undefined)	-4	1	0	2	32*
CCn1nc(C)c(CCN(C)C(=O)Nc2ccc(C)c(Cl)c2)c1C	.	1	.	-1	.
COc1ccc(-c2nnc(NC(=O)c3ccc(F)cc3)o2)cc1	1	-1	-6	-13	34*
O=C(O)CCC(=O)CCC(=O)c1ccccc1	-3	0	0	-8	35*
Cc1cc(-c2ccc(S(=O)(=O)Nc3cc(Cl)ccc3C)s2)on1	.	.	.	-4	.
CN1CCN(Cc2nc(N)nc(Nc3ccc4c(c3)OCCO4)n2)CC1	-9	1	0	11	-32
CC1CCCN(CCCNC(=O)c2ccc3c(c2)N(Cc2ccc(F)cc2)C(=O)c2ccccc2S3=O)C1 (centres undefined)	-39	2	-9	-19	74*
O=C(CCC(=O)N1CCOc2ccc(Cl)cc21)NCCCN1CCN(c2ccccc2F)CC1	-11	36*	1	-15	86*
O=C(COC(=O)/C=C/C(=O)N1CCN(c2ccccc2)CC1)NC(c1ccccc1)c1ccccc1	-1	0	-3	-8	69*
Cc1nn(Cc2ccc(F)cc2)c2sc(C(=O)Nc3nccs3)cc12	?	-1	?	0	-6
O=C1CCCN1c1ncc(S(=O)(=O)c2ccc([N+](=O)[O-])cc2)s1	54*	1	?	5	-12
CC(C)OC(=O)c1ccc(N2CCN(c3ccc(F)cc3)CC2)nc1	-5	-1	5	-1	-7
CCn1c(Cc2ccccc2)nnc1SCC(=O)Nc1ccc(N2CCOCC2)c(Cl)c1	-4	0	-1	13	39*
O=C(Cn1c2ccc(F)cc2c2nc3n(c(=O)c21)CCS3)Nc1ccc(Cl)cc1F	-10	0	1	7	-8
CCCN1CCc2nc(N3CCN(c4ncccn4)CC3)ncc2C1	.	.	.	-17	.
Clc1ccccc1CN1CCc2nc(N3CCN(c4ncccn4)CC3)ncc2C1	.	22	.	-7	.
Cc1nn(C(=O)Cn2ccc([N+](=O)[O-])n2)c(C)c1Br	-4	-2	2	31*	12
CC(Oc1ccccc1)C(=O)NC1CCCCCCC1 (centres undefined)	-11	0	4	7	-12
Cc1cccc(C)c1NC(=O)C1CCCN(S(=O)(=O)c2c(C)noc2/C=C/N(C)C)C1 (centres undefined)	.	.	.	19	.
Cc1oc(-c2cccc(C(F)(F)F)c2)nc1CN1CCC[C@H]1CO	-13	-1	0	-28	70*
Cn1c(=O)c2c(nc(NCc3ccccc3)n2Cc2ccccc2)n(C)c1=O	.	.	.	15	.
COc1ccc(N2CCC(CNS(=O)(=O)c3cccc(C(F)(F)F)c3)C2)cc1 (centres undefined)	-7	4	2	.	38*
CS(=O)(=O)N1CCCC(C(=O)NCCCN2CCN(Cc3ccccc3)CC2)C1 (centres undefined)	-18	-1	-2	2	1
CCCS(=O)(=O)N1CCC(C(=O)NCCN2CCC(Cc3ccccc3)CC2)CC1	-5	38*	1	-21	34*
COc1ccc(OCc2cc(C(=O)N(C)CCC3CCOCC3)no2)c(Cl)c1	-5	-1	-6	-17	65*
O=C(Nc1cccc(Cl)c1)c1ccc(NCCCN2CCOCC2)c([N+](=O)[O-])c1	-34	-2	-2	3	-10
CCCC(=O)Nc1ccc(NC(=O)c2ccccc2)nc1	-3	1	-3	-9	-5
COc1ccccc1-c1nn(-c2ccccc2)cc1C(=O)NCC(c1ccco1)N1CCCC1 (centres undefined)	-4	0	-3	-27	40*
